Experimental findings from ChEMBL document CHEMBL2218924, “A broad activity screen in support of a chemogenomic map for kinase signalling research and drug discovery” (Biochem J, 2013) are described below.

The target of experiment [1] is T1, Ephrin type-A receptor 3 (Homo sapiens) (UniProt P29320).
T1 sequence (whole entry): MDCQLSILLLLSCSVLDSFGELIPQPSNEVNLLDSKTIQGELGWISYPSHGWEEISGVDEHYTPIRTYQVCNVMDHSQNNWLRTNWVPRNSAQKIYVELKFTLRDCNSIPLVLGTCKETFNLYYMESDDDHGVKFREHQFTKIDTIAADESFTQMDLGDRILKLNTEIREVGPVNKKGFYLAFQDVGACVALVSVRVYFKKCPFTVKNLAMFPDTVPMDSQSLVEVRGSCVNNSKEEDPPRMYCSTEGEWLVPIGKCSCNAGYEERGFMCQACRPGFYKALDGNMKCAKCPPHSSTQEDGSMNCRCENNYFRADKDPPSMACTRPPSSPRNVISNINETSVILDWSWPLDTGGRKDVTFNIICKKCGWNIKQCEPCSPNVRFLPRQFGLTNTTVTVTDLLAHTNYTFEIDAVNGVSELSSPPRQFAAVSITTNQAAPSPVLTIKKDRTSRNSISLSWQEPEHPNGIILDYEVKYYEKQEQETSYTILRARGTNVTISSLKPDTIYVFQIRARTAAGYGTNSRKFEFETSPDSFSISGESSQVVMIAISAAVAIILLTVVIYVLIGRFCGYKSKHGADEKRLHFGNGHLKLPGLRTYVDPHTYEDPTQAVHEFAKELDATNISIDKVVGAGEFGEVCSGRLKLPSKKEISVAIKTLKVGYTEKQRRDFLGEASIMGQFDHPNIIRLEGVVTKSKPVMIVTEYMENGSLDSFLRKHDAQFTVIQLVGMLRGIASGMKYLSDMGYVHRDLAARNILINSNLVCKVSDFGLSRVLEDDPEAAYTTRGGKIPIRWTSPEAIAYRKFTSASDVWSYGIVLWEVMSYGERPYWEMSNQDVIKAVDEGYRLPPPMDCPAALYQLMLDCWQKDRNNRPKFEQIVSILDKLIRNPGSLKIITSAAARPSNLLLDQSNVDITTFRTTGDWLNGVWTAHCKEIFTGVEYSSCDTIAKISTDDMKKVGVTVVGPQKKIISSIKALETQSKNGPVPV
The conditions noted are these: at 10 µM.

The target in experiment [2] is Ephrin type-A receptor 4 (Homo sapiens) (UniProt P54764). Particulars: at 1 µM.
Sequence of Ephrin type-A receptor 4 (Homo sapiens) (P54764 whole entry): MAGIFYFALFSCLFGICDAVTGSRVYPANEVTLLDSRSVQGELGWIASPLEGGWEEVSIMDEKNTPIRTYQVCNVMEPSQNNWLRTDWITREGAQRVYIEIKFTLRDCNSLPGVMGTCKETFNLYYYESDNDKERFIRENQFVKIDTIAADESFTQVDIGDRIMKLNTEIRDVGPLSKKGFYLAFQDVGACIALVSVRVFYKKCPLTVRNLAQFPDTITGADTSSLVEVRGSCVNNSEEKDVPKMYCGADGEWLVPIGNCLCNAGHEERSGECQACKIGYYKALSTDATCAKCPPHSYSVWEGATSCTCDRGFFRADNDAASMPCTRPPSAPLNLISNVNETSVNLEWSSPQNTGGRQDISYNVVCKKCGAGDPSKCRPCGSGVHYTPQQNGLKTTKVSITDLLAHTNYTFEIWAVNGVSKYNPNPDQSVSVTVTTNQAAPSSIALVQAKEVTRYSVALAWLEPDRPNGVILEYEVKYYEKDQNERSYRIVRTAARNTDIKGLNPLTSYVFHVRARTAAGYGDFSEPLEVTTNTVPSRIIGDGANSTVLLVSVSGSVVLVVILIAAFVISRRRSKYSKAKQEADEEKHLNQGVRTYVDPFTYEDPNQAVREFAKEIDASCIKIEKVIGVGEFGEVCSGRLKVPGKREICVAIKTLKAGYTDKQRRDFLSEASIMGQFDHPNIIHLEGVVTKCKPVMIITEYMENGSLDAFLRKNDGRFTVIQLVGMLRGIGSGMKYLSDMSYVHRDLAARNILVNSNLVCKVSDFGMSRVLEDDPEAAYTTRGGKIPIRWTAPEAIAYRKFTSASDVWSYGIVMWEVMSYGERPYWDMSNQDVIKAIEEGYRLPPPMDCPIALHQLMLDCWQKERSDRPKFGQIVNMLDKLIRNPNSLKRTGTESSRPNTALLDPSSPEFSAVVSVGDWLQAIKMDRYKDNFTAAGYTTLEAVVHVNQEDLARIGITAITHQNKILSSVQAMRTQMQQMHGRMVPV
The target is the same in experiment [3]. The conditions noted are these: at 10 µM.
The target in experiment [4] is Ephrin type-A receptor 5 (Homo sapiens) (UniProt P54756). Particulars: at 1 µM.
Sequence of Ephrin type-A receptor 5 (Homo sapiens) (P54756 whole entry): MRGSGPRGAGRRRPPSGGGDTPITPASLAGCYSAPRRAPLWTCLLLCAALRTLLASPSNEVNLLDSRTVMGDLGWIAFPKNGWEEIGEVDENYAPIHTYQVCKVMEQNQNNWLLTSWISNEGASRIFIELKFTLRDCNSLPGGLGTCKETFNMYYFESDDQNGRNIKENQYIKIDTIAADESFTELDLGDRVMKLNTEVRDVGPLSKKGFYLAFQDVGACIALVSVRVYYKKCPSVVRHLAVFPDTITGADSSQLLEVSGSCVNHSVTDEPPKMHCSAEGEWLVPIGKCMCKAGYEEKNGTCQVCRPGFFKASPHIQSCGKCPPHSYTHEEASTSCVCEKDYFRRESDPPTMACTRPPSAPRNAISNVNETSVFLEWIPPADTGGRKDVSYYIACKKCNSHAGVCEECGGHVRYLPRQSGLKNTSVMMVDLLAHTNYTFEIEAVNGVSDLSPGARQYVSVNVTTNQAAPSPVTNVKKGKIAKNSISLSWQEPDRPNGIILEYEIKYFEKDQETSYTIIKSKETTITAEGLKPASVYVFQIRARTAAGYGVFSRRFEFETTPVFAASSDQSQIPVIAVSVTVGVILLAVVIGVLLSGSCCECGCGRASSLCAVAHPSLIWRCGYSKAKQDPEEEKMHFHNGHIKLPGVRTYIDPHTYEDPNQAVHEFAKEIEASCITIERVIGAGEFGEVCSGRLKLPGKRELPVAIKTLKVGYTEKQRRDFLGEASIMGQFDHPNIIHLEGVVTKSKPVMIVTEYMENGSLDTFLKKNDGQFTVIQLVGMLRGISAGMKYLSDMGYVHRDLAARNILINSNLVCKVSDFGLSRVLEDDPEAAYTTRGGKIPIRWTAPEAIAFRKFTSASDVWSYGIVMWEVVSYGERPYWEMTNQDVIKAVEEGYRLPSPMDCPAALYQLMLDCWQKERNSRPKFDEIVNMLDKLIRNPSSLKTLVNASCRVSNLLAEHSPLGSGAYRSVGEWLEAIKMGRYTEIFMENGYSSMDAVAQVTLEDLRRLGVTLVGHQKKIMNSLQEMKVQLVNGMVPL
Experiment [5] has the same target. Particulars: at 10 µM.
Experiment [6] concerns the target Ephrin type-A receptor 7 (Homo sapiens) (UniProt Q15375). Particulars: at 1 µM.
The target is the same in experiment [7]. Particulars: at 10 µM.
Experiment [8] deals with T2, Ephrin type-A receptor 8 (Homo sapiens) (UniProt P29322).
T2 sequence (whole entry): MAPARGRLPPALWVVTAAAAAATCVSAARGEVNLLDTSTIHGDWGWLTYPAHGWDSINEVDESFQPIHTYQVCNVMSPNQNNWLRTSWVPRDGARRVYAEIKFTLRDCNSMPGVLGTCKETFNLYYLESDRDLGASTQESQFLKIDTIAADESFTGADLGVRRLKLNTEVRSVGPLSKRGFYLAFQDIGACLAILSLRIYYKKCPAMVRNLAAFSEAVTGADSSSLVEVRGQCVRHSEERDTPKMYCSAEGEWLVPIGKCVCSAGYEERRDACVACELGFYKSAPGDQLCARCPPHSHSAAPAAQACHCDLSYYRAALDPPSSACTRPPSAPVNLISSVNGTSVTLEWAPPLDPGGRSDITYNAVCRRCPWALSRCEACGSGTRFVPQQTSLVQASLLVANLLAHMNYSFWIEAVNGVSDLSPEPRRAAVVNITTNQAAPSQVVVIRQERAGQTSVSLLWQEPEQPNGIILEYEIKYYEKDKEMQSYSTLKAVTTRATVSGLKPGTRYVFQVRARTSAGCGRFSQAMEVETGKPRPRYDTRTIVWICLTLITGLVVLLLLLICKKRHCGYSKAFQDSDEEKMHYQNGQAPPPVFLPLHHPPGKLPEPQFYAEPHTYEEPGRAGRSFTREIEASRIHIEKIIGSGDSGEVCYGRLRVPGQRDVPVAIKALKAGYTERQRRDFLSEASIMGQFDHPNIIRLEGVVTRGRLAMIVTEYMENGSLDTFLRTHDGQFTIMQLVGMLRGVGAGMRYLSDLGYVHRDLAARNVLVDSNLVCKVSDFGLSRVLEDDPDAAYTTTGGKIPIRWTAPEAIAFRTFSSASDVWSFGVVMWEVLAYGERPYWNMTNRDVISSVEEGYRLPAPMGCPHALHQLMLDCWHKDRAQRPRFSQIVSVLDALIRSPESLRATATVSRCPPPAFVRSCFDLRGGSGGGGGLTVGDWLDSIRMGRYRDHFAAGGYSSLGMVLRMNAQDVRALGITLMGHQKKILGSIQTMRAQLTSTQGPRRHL
Particulars: at 1 µM.

Experiment [9] deals with T2, Ephrin type-A receptor 8 (Homo sapiens). Particulars: at 10 µM.
The target in experiment [10] is T3, Ephrin type-B receptor 1 (Homo sapiens) (UniProt P54762).
T3 sequence (whole entry): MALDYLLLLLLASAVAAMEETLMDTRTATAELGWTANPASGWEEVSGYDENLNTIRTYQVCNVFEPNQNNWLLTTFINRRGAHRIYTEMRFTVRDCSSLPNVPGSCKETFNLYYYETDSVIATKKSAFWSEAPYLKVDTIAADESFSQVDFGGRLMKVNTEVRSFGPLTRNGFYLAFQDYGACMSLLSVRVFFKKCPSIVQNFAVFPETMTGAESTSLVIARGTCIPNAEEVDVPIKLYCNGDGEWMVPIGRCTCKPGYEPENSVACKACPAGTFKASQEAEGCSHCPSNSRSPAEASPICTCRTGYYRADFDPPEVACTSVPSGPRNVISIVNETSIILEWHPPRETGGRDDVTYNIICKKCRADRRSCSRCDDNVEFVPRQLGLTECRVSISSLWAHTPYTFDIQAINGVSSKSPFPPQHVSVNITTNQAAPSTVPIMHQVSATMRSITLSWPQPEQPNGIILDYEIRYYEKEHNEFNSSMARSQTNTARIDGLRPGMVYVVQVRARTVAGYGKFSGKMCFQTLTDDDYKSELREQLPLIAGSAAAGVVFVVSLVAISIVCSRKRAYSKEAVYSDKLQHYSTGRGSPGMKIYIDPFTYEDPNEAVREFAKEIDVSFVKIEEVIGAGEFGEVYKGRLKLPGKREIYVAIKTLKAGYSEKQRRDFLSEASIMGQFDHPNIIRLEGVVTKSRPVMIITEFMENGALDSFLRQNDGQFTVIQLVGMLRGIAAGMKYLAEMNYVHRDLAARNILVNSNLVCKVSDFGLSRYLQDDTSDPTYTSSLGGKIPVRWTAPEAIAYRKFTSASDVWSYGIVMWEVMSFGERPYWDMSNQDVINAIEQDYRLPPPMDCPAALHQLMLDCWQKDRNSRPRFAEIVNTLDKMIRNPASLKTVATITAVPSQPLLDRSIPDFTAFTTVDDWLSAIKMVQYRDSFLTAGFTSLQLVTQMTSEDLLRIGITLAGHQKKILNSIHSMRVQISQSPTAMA
The conditions noted are these: at 1 µM.

Sequence of Ephrin type-A receptor 7 (Homo sapiens) (Q15375 28-998 limits assumed): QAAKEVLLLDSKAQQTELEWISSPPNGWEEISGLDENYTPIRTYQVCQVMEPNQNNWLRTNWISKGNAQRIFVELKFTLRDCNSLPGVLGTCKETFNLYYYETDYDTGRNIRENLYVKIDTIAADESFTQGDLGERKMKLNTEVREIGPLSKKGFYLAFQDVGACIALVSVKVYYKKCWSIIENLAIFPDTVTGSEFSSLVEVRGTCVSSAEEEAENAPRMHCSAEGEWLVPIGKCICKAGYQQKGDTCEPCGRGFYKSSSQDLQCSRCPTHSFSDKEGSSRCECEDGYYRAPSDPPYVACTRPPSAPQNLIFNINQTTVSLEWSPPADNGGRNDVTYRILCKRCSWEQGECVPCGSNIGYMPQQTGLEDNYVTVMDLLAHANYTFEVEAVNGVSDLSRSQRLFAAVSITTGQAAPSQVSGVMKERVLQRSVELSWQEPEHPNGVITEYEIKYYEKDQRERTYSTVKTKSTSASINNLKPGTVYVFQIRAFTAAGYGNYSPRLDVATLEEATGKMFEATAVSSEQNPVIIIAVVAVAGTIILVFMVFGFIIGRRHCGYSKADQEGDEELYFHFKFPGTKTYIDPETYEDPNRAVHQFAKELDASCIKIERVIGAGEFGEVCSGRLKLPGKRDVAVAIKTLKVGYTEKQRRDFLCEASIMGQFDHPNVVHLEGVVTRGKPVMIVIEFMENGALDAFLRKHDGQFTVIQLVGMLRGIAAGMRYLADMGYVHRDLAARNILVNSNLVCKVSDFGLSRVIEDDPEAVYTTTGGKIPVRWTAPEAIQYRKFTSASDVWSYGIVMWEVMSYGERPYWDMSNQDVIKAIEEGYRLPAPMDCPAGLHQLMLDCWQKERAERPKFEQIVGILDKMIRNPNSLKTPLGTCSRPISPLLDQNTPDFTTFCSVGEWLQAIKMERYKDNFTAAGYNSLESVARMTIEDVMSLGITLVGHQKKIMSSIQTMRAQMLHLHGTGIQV

With `O=C1c2ccccc2-[n+]2ccc3c([nH]c4ccccc43)c21`, the residual activity – broadly, the signal under treatment as a percentage of the control signal – in [1] was 81%; in experiment [2], 103%; in experiment [3] it was 104%; in [4], 116%; in [5], 102%; in [6] it was 85%. Further, the residual activity amounted to 79% in [7], 89% in experiment [8], 85% in experiment [9] and 85% in [10].
